What was measured:
Assay in all cases: PBM binding z-score (relative to random genomic background probes); higher = stronger binding; sequences stand for … in GC…GCGATTGACAGCGTAGAATGAAGG
[1] = system: FXR:RXRa (NR concentration 270 nM, RXRa partner concentration 90 nM)
How it was run: (§1)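 Scanned fluorescence from custom Agilent 4×180K protein-binding microarrays was regression-normalized. Binding z-scores use random background probes as reference. Ligand-free nuclear receptor dimers were incubated on the arrays for 1 h and detected with antibodies against each partner (one per run).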

[2] = system: LXRa:RXRa (NR concentration 270 nM, RXRa partner concentration 90 nM)
How it was run: as §1

[3] = system: LXRa homodimer (NR concentration 270 nM)
How it was run: as §1

[4] = system: LXRb:RXRa (NR concentration 270 nM, RXRa partner concentration 90 nM)
How it was run: as §1

[5] = system: LXRb homodimer (NR concentration 270 nM)
How it was run: as §1

[6] = system: PPARa:RXRa (NR concentration 270 nM, RXRa partner concentration 90 nM)
How it was run: as §1

[7] = system: PPARg:RXRa (NR concentration 180 nM, RXRa partner concentration 90 nM)
How it was run: as §1

[8] = system: PPARg:RXRa 270nM:90nM, anti-RXR (NR concentration 270 nM, RXRa partner concentration 90 nM)
How it was run: as §1

[9] = system: PPARg:RXRa 30nM:10nM, anti-RXR (NR concentration 30 nM, RXRa partner concentration 10 nM)
How it was run: as §1

[10] = system: PPARg:RXRa 90nM:30nM, anti-RXR (NR concentration 90 nM, RXRa partner concentration 30 nM)
How it was run: as §1

Row | Sequence | PBM binding z-score [1] | PBM binding z-score [2] | PBM binding z-score [3] | PBM binding z-score [4] | PBM binding z-score [5] | PBM binding z-score [6] | PBM binding z-score [7] | PBM binding z-score [8] | PBM binding z-score [9] | PBM binding z-score [10]
1 | TAGCCTAGGTCAGATCGGGCCAGTGTACGCTATA | 1.85 | 0.96 | -0.454 | 0.525 | -0.897 | 1.49 | 0.36 | 0.761 | -0.533 | -0.134
2 | TCGAGTAGGTTAGTCCGGGCATTCAGCCAACATA | -0.219 | 0.109 | 0.0222 | -0.106 | -1.05 | 0.14 | -0.395 | 0.281 | 0.992 | 0.409
3 | GCAGACAGGTGAAACGCAGGGAACTCAGGGTGGC | -0.391 | -0.181 | -0.294 | -0.514 | -1.21 | 0.613 | 0.488 | -0.246 | -0.526 | -0.424
4 | TATGCTAGGTCAACGATGGTCAGCTAATCTGCTA | 3.36 | 4.53 | 2.1 | 2.25 | 0.889 | 3.37 | 2.89 | 2.78 | 0.716 | 1.87
5 | ACTATTAGTTGACTTAGGGCAACTGATACGACGC | 0.17 | 0.0575 | 0.162 | 0.0522 | 0.38 | 0.0544 | 0.858 | 0.0451 | 0.501 | 0.431
6 | TGAATGAGGTTATAAGATTAGGGAACGTTGCAAA | 1.34 | 1.39 | 0.076 | 1.21 | -0.0904 | 2.29 | 1.15 | 1.55 | 1.09 | 1.51
7 | CAAACTAGGTCAAGGGTCAAAGTCGAGCCAACCA | 7.52 | 5.72 | 2.34 | 5.71 | 1.02 | 7.64 | 13.1 | 10.9 | 11.4 | 11.8
8 | TCATATAGGTATTACAGGTGAAAGTCGGCATCTA | 1.47 | 2.05 | 1.08 | 1.34 | 0.496 | 1.67 | 1.1 | 2.38 | 4.15 | 3.27
9 | AGTCAAAGTTCAGGACGAGGTAACGAAAAGCACG | 4.17 | 3.54 | 0.921 | 1.92 | 0.307 | 3.39 | 4.87 | 5.02 | 2.18 | 4.04
10 | TCATATAGGTAAAGGTGAAAGTGGAACGATATGA | 0.702 | 1.31 | -0.0893 | 1.28 | -0.406 | 3.54 | 4.42 | 4.97 | 4.56 | 5.14
11 | ATCTCTAGGTAAGACTCAGTGCAGTGAAGAACGC | 0.188 | 0.383 | 0.212 | -0.0859 | 0.687 | -0.163 | -0.0807 | 0.0157 | 0.104 | -0.0649
12 | CCTACAGGGCCATCAGGTCATTGATATCAACGTT | 1.88 | 1.31 | 0.875 | 1.51 | -0.272 | 2 | 0.835 | 1.04 | 0.253 | 0.77
13 | AGTCAAAGTTCACTAGGTAACGTGAGATTCAGCT | 4.64 | 4.79 | 2.64 | 2.71 | 0.742 | 4.57 | 7.14 | 6.33 | 3.41 | 5.47
14 | CGTCCAAGGTCAGCAGGTCAGTGACAGCGACGTG | 5.75 | 3.99 | 0.47 | 2.99 | -0.142 | 4.63 | 3.93 | 4.53 | 1.26 | 2.97
15 | GCGACTGGGGCATCAGCAGGTTACCACAACTTAA | -0.0917 | -0.185 | -0.291 | 0.725 | -0.793 | 0.935 | 0.922 | 1.13 | -0.162 | -0.0671
16 | TCTAGTTGGTCACGGAGGTGACACACGACGGGTA | 1.04 | 0.805 | -0.0469 | 0.335 | 0.00515 | 1.43 | 1.64 | 1.98 | 2.83 | 2.24
17 | ACTAGCAGGCCAAGTTTGAGTCACTCAAACAAAG | -0.527 | -0.601 | -0.503 | -0.529 | -0.797 | -0.0783 | -0.147 | -0.486 | -0.4 | -0.496
18 | TAGCCTAGGTCAGTGGGCCAGTATAGTACGCATC | 0.672 | 0.503 | -0.786 | 0.274 | -0.999 | 2.11 | 2.47 | 2.57 | 0.337 | 1.47
19 | AGCATGAGGTTAAGATCAGGGAAACAGAATACAT | 1.97 | 2.02 | 0.07 | 1.75 | 0.151 | 3.06 | 1.14 | 1.04 | 0.357 | 0.819
20 | ATCTCTAGGTAAAGATAGTTCAGTCAATGCAAAT | 0.395 | 4.34 | 0.831 | 0.948 | 0.433 | 0.518 | 0.623 | 0.469 | 0.292 | 0.471
21 | ATCGAAAGGTCGACAAGGTGAGTATACACCGTTT | 4.68 | 3.45 | 0.283 | 3 | 0.522 | 4.41 | 2.79 | 3.21 | 1.2 | 2.21
22 | CCTTACGGGTCACGAGGTTATTGCACGACGAGCG | 6.84 | 4.54 | 0.946 | 4.15 | 0.296 | 6.08 | 7.34 | 6.45 | 3.32 | 5.41
23 | GCTATTAGTTGAAGGGGCAACCGAATGATTCTCG | -0.0427 | -0.304 | -0.118 | 0.151 | -0.16 | 0.84 | 0.924 | 2.1 | 0.49 | 1.65
